These results are taken from the supplement of paper PMC12340641.

SMILES strings stand for the structures. Where a name gives a salt, the structure may show the parent alone. ± gives the standard deviation of the averaged measurements.

Sequence of IKZF1 (dCK*-IKZF1 fusion in HEK293FT) (Q13422 whole entry, looked up, the tested form may be a part): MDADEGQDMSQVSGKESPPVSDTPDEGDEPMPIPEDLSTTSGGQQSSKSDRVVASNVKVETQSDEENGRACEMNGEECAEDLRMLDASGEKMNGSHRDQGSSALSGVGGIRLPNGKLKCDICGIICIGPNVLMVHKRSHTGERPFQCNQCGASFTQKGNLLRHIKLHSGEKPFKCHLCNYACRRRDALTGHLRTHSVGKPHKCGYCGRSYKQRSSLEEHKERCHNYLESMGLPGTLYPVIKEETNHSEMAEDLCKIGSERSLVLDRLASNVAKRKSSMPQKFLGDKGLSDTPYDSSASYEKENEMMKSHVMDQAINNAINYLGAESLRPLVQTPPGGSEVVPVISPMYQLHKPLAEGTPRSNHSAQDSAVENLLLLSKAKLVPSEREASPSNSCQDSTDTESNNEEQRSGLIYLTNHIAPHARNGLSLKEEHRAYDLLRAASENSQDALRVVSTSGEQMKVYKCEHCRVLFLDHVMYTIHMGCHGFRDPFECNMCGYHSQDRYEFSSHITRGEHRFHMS

The first test has as its target IKZF1 (dCK*-IKZF1 fusion in HEK293FT) (UniProt Q13422). Kind of test: inhibition of IKZF1 HTRF signal (DMSO = 0%, pomalidomide 10 uM = 100%); higher = lower IKZF1 protein level. The note with it: compound concentration: 5 uM, overnight (~20 h). In outline:
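Compound was tested at 5 μM in single wells on HEK293FT cells (2000/well, 384-well) stably carrying an IKZF1 fusion, overnight at 37 °C. Total IKZF1 was measured in lysates with a commercial HTRF antibody kit as the background-subtracted 665/620 nm time-resolved FRET ratio. The reported figure is percent inhibition of IKZF1 signal, scaled per plate between vehicle and a reference degrader. The vehicle anchor was 0% and the degrader anchor 100%.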
For orientation: Time-resolved FRET reads energy transfer from a long-lived donor to a nearby acceptor.
With `CSc1nc2cc(Cl)c(Oc3cccc(Cl)c3Cl)cc2[nH]1`, the “inhibition of IKZF1 HTRF signal” value is -43%.

As for `COc1ccc(NS(=O)(=O)c2ccc(N=Nc3ccc(O)c(C(=O)O)c3)cc2)nn1` [salazodine], the “inhibition of IKZF1 HTRF signal” value was -2.92%.

On to `O=C(O)c1cc(N=Nc2ccc(O)c(C(=O)O)c2)ccc1O` [Olsalazine Na], for which the “inhibition of IKZF1 HTRF signal” value is -197%. Still for that read-out and setting: as for `Nc1ccc2cc3ccc(N)cc3nc2c1`, the figure is 62.9%. For `O=C(Nc1ccc(S(=O)(=O)Nc2nccs2)cc1)C(c1ccccc1)c1ccccc1`, the “inhibition of IKZF1 HTRF signal” value is -31.6%.

Turning to `NC1CC(O[C@H]2C[C@@]([C@@](C)=O)(O)CC3=C2C(O)=C5C(C(C4=CC=CC(OC)=C4C5=O)=O)=C3O)OC(C)C1O` (stereo not given in full) [daunorubicin], the “inhibition of IKZF1 HTRF signal” value amounted to 22%. Same read-out and setting: the value for `COc1ccc(-c2nc3cc(C4=NNC(=O)CC4C)ccc3[nH]2)cc1` (stereo not given) [Pimobendan (Vetmedin)] was -8.62%; that for `Clc1ccc(COC(Cn2ccnc2)c2ccc(Cl)cc2Cl)c(Cl)c1` (stereo not given) [Miconazole] was 20.3%. The same measure, in the same setting: as for `C=CC[C@@H]1/C=C(\C)C[C@H](C)C[C@H](OC)[C@H]2O[C@@](O)(C(=O)C(=O)N3CCCC[C@H]3C(=O)O[C@H](/C(C)=C/[C@@H]3CC[C@@H](O)[C@H](OC)C3)[C@H](C)[C@@H](O)CC1=O)[C@H](C)C[C@@H]2OC` [Tacrolimus], the figure is -32.9%; as for `Cc1cc(C)c(C2=NOC3C4CCC(C4)C23)c(C)c1` (stereo not given), -34%; as for `N#CC(c1ccccc1)(c1ccccc1)c1ccccc1Cl`, -37.8%. As for `CN1CCN(Cc2ccc(-c3cnc4[nH]cc(-c5ccc6[nH]ccc6c5)c4c3)cc2)CC1`, the “inhibition of IKZF1 HTRF signal” value is -32.6%.

With `COC(=O)/C=C/c1cc(O)ccc1O` [erbstatin-analog], the “inhibition of IKZF1 HTRF signal” value is -21.1%.

Consider `Nc1nc2c(ccc3ccccc32)s1`, for which the “inhibition of IKZF1 HTRF signal” value was -31%. The same measure, in the same setting: the value for `C/C(=C\c1csc(C)n1)[C@@H]1C[C@@H]2O[C@]2(C)CCC[C@H](C)[C@H](O)[C@@H](C)C(=O)C(C)(C)[C@@H](O)CC(=O)N1` [Ixabepilone] was -13.2%. Same read-out and setting: as for `COC(=O)C1=C(C)NC(C)=C(C(=O)OC/C=C/c2ccccc2)C1c1cccc([N+](=O)[O-])c1` (stereo not given) [Pranidipine], the figure is 13.9%; as for `OCCCNc1cc(-c2ccnc(Nc3cccc(Cl)c3)n2)ccn1`, 14.5%; as for `Nc1ccc2ncnc(NCCc3ccc(Oc4ccccc4)cc3)c2c1`, 20.9%. On the same count and under the same terms, the value for `NC(=O)c1cn([C@@H]2O[C@H](CO)[C@@H](O)[C@H]2O)c2ncnc(N)c2c1=O` was -11.4%; that for `Oc1c(I)cc(Cl)c2cccnc12` was -2.15%; that for `Cc1ccc(/C=C2\CNC/C(=C\c3ccc(C)cc3)C2=O)cc1` was -70%.

Regarding `O=C(Nc1nc(-c2cc(Cl)cs2)c(N2CCN(C3CCCCC3)CC2)s1)c1cnc(N2CCC(C(=O)O)CC2)c(Cl)c1` [Avatrombopag], the “inhibition of IKZF1 HTRF signal” value was -35.6%. With `COc1ccccc1NC(=O)OCC1CCN(C(=O)OC(C)(C)C)CC1`, the “inhibition of IKZF1 HTRF signal” value was -21.9%. Still for that read-out and setting: the value for `Cc1nc(-c2cccnc2)sc1C(=O)Nc1ccccc1-c1cn2c(CN3CCOCC3)csc2n1` was 6.43%; that for `COc1ccc(Cl)cc1C(=O)NCCc1ccc(C(=O)O)cc1` [meglitinide] was -37.6%; that for `O=c1c(O)c(-c2cc(O)c(O)c(O)c2)oc2cc(O)cc(O)c12` [Myricetin (Cannabiscetin)] was 18.8%. Still for that read-out and setting: as for `Nc1nc(=O)n([C@H]2C[C@H](O)[C@@H](CO)O2)cc1F` [5-Fluoro-2'-deoxycytidine], the figure is -4.07%.

A further test concerns HEK293FT dCK*-only. Kind of test: relative growth in counter assay (no AraC = 100%, AraC + DMSO = 0%); higher = more growth rescue independent of IKZF1. The conditions noted are these: compound concentration: 5 uM; AraC concentration: 0.3 uM; overnight pretreatment + 4 days AraC. In outline: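 For this counter assay, relative growth was normalised on each plate to two kinds of reference wells. HEK293FT cells expressing only an engineered kinase construct (300/well, 384-well) were treated with 5 μM compound 2 h after seeding, then after overnight at 37 °C with a nucleoside suicide substrate at 0.3 μM plus medium for 4 days. On day 5, Hoechst 33342-stained nuclei were counted by imaging, taking wells without suicide substrate as 100% and substrate plus vehicle as 0%.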
As for `COc1cc(NS(C)(=O)=O)ccc1Nc1c2ccccc2nc2ccccc12`, the “relative growth in counter assay” value is -35.1%. The same measure, in the same setting: as for `Oc1c(Cl)cc(Cl)c(Cl)c1Cc1c(O)c(Cl)cc(Cl)c1Cl`, the figure is -1.16%; as for `O=C(Nc1cc(C(F)(F)F)ccc1O)Nc1cc(C(F)(F)F)ccc1O`, -5.68%. As to `OCCN1CCN(CCCN2c3ccccc3Sc3ccc(Cl)cc32)CC1` [Perphenazine], the “relative growth in counter assay” value was 7.41 ± 5.6%. Still for that read-out and setting: as for `CN1CCC(=C2c3ccccc3Sc3ccccc32)CC1`, the figure is -4.99%; as for `O=C1CC[C@H](N2Cc3cc(N4CCN(CC5CCN(c6ccc([C@@H]7c8ccc(O)cc8CC[C@@H]7c7ccccc7)cc6)CC5)CC4)ccc3C2=O)C(=O)N1`, 2.17%; as for `O=C(/C=C/c1ccc2ccccc2n1)c1ccncc1`, -35.1%. The same measure, in the same setting: the value for `CC[N+](C)(CC)CCC[n+]1c(-c2ccccc2)c2cc(N)ccc2c2ccc(N)cc21` [propidium-iodide] was -10.7%; that for `CO[C@H]1/C=C/O[C@@]2(C)Oc3c(C)c(O)c4c(O)c(c(C=NN5CCN(C)CC5)c(O)c4c3C2=O)NC(=O)C(C)=CC=CC(C)[C@@H](O)[C@@H](C)[C@H](O)[C@H](C)[C@@H](OC(C)=O)[C@H]1C` (stereo not given in full) [Rifampin (Rifampicin)] was -0.8%. Still for that read-out and setting: the value for `CO[C@@]12[C@@H]3NC3CN1C1=C(C(=O)C(N)=C(C)C1=O)[C@@H]2COC(N)=O` (stereo not given in full) was -33.6%; that for `CC[C@]1(O)C[C@H]2CN(CCc3c([nH]c4ccccc34)[C@@](C(=O)OC)(c3cc4c(cc3OC)N(C)[C@H]3[C@@](O)(C(=O)OC)[C@H](OC(C)=O)[C@]5(CC)C=CCN6CC[C@]43[C@@H]65)C2)C1` [Vinblastine Sulfate] was -33.4%; that for `CSc1nc2cc(Cl)c(Oc3cccc(Cl)c3Cl)cc2[nH]1` was 2.75%. As to `COc1ccc(NS(=O)(=O)c2ccc(N=Nc3ccc(O)c(C(=O)O)c3)cc2)nn1` [salazodine], the “relative growth in counter assay” value turned out to be 6.32%.

Take `O=C(O)c1cc(N=Nc2ccc(O)c(C(=O)O)c2)ccc1O` [Olsalazine Na]: the “relative growth in counter assay” value came to 1.54%. The same measure, in the same setting: the value for `Nc1ccc2cc3ccc(N)cc3nc2c1` was -35.1%. Same read-out and setting: the value for `O=C(Nc1ccc(S(=O)(=O)Nc2nccs2)cc1)C(c1ccccc1)c1ccccc1` was -2.35%; that for `NC1CC(O[C@H]2C[C@@]([C@@](C)=O)(O)CC3=C2C(O)=C5C(C(C4=CC=CC(OC)=C4C5=O)=O)=C3O)OC(C)C1O` (stereo not given in full) [daunorubicin] was -35.4%. On the same count and under the same terms, the value for `COc1ccc(-c2nc3cc(C4=NNC(=O)CC4C)ccc3[nH]2)cc1` (stereo not given) [Pimobendan (Vetmedin)] was -0.97%. As to `Clc1ccc(COC(Cn2ccnc2)c2ccc(Cl)cc2Cl)c(Cl)c1` (stereo not given) [Miconazole], the “relative growth in counter assay” value came out at 1.72%. The same measure, in the same setting: as for `C=CC[C@@H]1/C=C(\C)C[C@H](C)C[C@H](OC)[C@H]2O[C@@](O)(C(=O)C(=O)N3CCCC[C@H]3C(=O)O[C@H](/C(C)=C/[C@@H]3CC[C@@H](O)[C@H](OC)C3)[C@H](C)[C@@H](O)CC1=O)[C@H](C)C[C@@H]2OC` [Tacrolimus], the figure is 18.6%; as for `Cc1cc(C)c(C2=NOC3C4CCC(C4)C23)c(C)c1` (stereo not given), 1.92%.

For `N#CC(c1ccccc1)(c1ccccc1)c1ccccc1Cl`, the “relative growth in counter assay” value came out at 1.13%.

Regarding `CN1CCN(Cc2ccc(-c3cnc4[nH]cc(-c5ccc6[nH]ccc6c5)c4c3)cc2)CC1`, the “relative growth in counter assay” value is -34.1%. For the molecule `COC(=O)/C=C/c1cc(O)ccc1O` [erbstatin-analog], the “relative growth in counter assay” value is -32.8%. Take `Nc1nc2c(ccc3ccccc32)s1`: the “relative growth in counter assay” value stood at 4.08%. Same read-out and setting: the value for `C/C(=C\c1csc(C)n1)[C@@H]1C[C@@H]2O[C@]2(C)CCC[C@H](C)[C@H](O)[C@@H](C)C(=O)C(C)(C)[C@@H](O)CC(=O)N1` [Ixabepilone] was -33.8%; that for `COC(=O)C1=C(C)NC(C)=C(C(=O)OC/C=C/c2ccccc2)C1c1cccc([N+](=O)[O-])c1` (stereo not given) [Pranidipine] was -3.72%; that for `OCCCNc1cc(-c2ccnc(Nc3cccc(Cl)c3)n2)ccn1` was -34.4%. Still for that read-out and setting: the value for `Nc1ccc2ncnc(NCCc3ccc(Oc4ccccc4)cc3)c2c1` was -8.23%; that for `NC(=O)c1cn([C@@H]2O[C@H](CO)[C@@H](O)[C@H]2O)c2ncnc(N)c2c1=O` was -10.5%. Regarding `Oc1c(I)cc(Cl)c2cccnc12`, the “relative growth in counter assay” value is -3.3%. Regarding `Cc1ccc(/C=C2\CNC/C(=C\c3ccc(C)cc3)C2=O)cc1`, the “relative growth in counter assay” value was -34.5%. The same measure, in the same setting: as for `O=C(Nc1nc(-c2cc(Cl)cs2)c(N2CCN(C3CCCCC3)CC2)s1)c1cnc(N2CCC(C(=O)O)CC2)c(Cl)c1` [Avatrombopag], the figure is -3.51%; as for `COc1ccccc1NC(=O)OCC1CCN(C(=O)OC(C)(C)C)CC1`, -0.54%.

With `Cc1nc(-c2cccnc2)sc1C(=O)Nc1ccccc1-c1cn2c(CN3CCOCC3)csc2n1`, the “relative growth in counter assay” value is -2.87%.

For the molecule `COc1ccc(Cl)cc1C(=O)NCCc1ccc(C(=O)O)cc1` [meglitinide], the “relative growth in counter assay” value was -0.23%. On the same count and under the same terms, the value for `O=c1c(O)c(-c2cc(O)c(O)c(O)c2)oc2cc(O)cc(O)c12` [Myricetin (Cannabiscetin)] was -1.64%; that for `Nc1nc(=O)n([C@H]2C[C@H](O)[C@@H](CO)O2)cc1F` [5-Fluoro-2'-deoxycytidine] was -26.3%.
